Our source for the growth values is PubChem BioAssay (NCI).

The panel holds about 83,000 compounds, 20% with a hit somewhere; the sample as a whole holds those more often.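 Note: values are percent growth. 100 is the growth of untreated cells, values between 100 and 0 indicate rising inhibition; between -100 and 0 indicates cell death.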 Values without a mark were called inactive. Activity calls are given as the source filed them. How the source made its calls: active means growth percent below 10; inactive means the rest.

The subject of one test is SK-MEL-2 melanoma. Put plainly: NCI-60 one-dose screen, 48 h (100 = growth as untreated, 0 = no growth, -100 = all killed). The conditions noted are these: 10 µM unless noted.
As for `COc1cccc2cc(-c3cc4ccccc4[nH]3)/c(=N/C(=S)Nc3ccc(C)cc3)oc12`, the growth is 85%.

In the case of `CN1C(=O)N(C)C2NC(N/N=C/c3ccccc3)=NC21` (stereo unspecified), the growth is 108%.

For the compound `COc1cc(-c2cc(=O)oc3cc(O)ccc23)cc(OC)c1OC`, the growth is 101%.

For `COc1ccccc1/C=N/NC1=NC2C(N1)N(C)C(=O)N2C` (stereo unspecified), the growth is 104%.

`CCN(CC)CCSCCCNc1c(C)cnc2cc(Cl)ccc12`: the growth was 143%.

For the compound `COc1cc(Nc2cc(O)c3c(=O)cc(-c4ccccc4)oc3c2)cc(OC)c1`, the growth is 13.2%.

`NC(=O)c1ncn(C2OC(CO)C(O)C2O)n1` (stereo unspecified): the growth was 40.7%.

Turning to `C(=N\Nc1ncc(-c2cc3cc4c(cc3o2)OCO4)s1)/c1c[nH]c2ccccc12`, the growth was 51.3%.

Turning to `c1ccc(C2CC(c3cccc(Nc4ccncc4)c3)=NN2c2ccccc2)cc1` (stereo unspecified), the growth was 103%.

Regarding `CC1=NNC(=O)C1CCC(=O)N/N=C(\C)c1ccc2ccccc2c1` (stereo unspecified), the growth is 102%.

`O=C(N/N=C/c1ccncc1)c1ccccc1Nc1cccc(C(F)(F)F)c1`: the growth was 99.3%.

Regarding `COc1ccc(Nn2c(SCC(=O)Nc3nc(-c4ccc(Cl)cc4)cs3)nc(C)c2C)cc1`, the growth was 90.5%.

In the case of `COc1c(Cl)cc(Cl)c2ccc(C=C3C(=O)N(C)C(=O)N(C)C3=O)nc12`, the growth was 107%.

Regarding `Cc1cccc(C)c1-c1cc(Cc2ccc(Cl)cc2)c(=O)[nH]n1`, the growth is 114%.

Take `CCN1C(=O)N(CC)C2C1NN=c1s/c(=C3\C(=O)Nc4ccccc43)c(=O)n12` (stereo unspecified): the growth was 37.6%.

On to `CC(=O)Nc1ccc(C(=O)Nc2cc(-c3ccccc3)ccc2N)cc1`, for which the growth was 73.8%.

`CN1CCN(c2cc(F)c(NC3=C(Cl)C(=O)c4ncccc4C3=O)c(F)c2)CC1`: the growth was -49.6% (active).

In the case of `Clc1nc(Cl)c2ncn(CC3(Cn4cnc5c(Cl)nc(Cl)nc54)COC3)c2n1`, the growth is -76% (active).

For the compound `CC(C)(C)CC(C)(C)Nc1c(-c2ccc(C(F)(F)F)cc2)nc2cnccn12`, the growth is 91%.

Turning to `CCC(C)N(CCNc1cc(OC)cc2cccnc12)CCC(C)C` (stereo unspecified), the growth was 90%.

With `Cn1c(COC(=O)NCCc2ccccn2)nc2c(N3CCOCC3)nc(Cl)nc21`, the growth is 26.7%.

As for `BrC(Br)(Br)c1cnc2ccccc2n1`, the growth is 90.2%.

With `Clc1ccc(N2N=C(c3cccc(Nc4ccncc4)c3)CC2c2ccc3c(c2)OCO3)cc1` (stereo unspecified), the growth is 94.4%.

For the compound `COc1cc(CNC(=O)CCCCC[P+](c2ccccc2)(c2ccccc2)c2ccccc2)c(OC)c2c1OCO2`, the growth was 60.3%.

With `CC[C@@]12C=CCN3CC[C@]4(c5cc(NC(=O)COc6cc(OCC(=O)Nc7cc8c(cc7OC)N(C)[C@H]7[C@@](O)(C(=O)OC)[C@H](OC(C)=O)[C@]9(CC)C=CCN%10CC[C@]87[C@@H]%109)cc7oc(-c8ccccc8)cc(=O)c67)c(OC)cc5N(C)[C@@H]4[C@](O)(C(=O)OC)[C@H]1OC(C)=O)[C@H]32`, the growth is 85.1%.

As for `O=C1Nc2c(ccc(Cl)c2Cl)/C1=C/c1ccc(O)cc1`, the growth was 108%.

For `COc1ccc(/C=C(/c2ccccc2)[N+](=O)[O-])cc1`, the growth is -49.7% (active).

As for `COc1ccccc1/C=C1\Oc2cc(OCCCN3CCCC3)ccc2C1=O`, the growth was 102%.

In the case of `COc1ccc(/C=C\c2nc3ccccc3s2)cc1OP(=O)(O)O`, the growth is 22.2%.

Consider `COc1ccc(-c2c[nH]c(C(=O)O)c2-c2cc(OC)c3c(c2OC)OCO3)cc1`, for which the growth is 109%.

For `COc1ccc(C(=O)c2cc3c(N)c(C(=O)Nc4cccc(Cl)c4C)sc3nc2C)cc1`, the growth is 36.9%.

For `O=C(/C=C\c1ccc(OCCCCCC[P+](c2ccccc2)(c2ccccc2)c2ccccc2)cc1)c1ccc2c(c1)OCCO2`, the growth was -42.9% (active).

On to `Cc1cccc(Oc2ccc(Nc3ncnc4ccc(NC(=O)CNCCO)cc34)cc2Cl)c1`, for which the growth was 87.8%.

Take `O=C(CSc1nc2sc3c(c2c(=O)n1Cc1ccccc1)CCCC3)N1CCN(c2ccccc2)CC1`: the growth is 106%.

As to `Cc1cccc(Oc2ccc(Nc3ncnc4ccc(NC(=O)CN(C)C)cc34)cc2Cl)c1`, the growth is 84.2%.

As for `O=C1/C(=C/c2ccc(O)cc2)COc2ccc(-c3ccccc3)cc21`, the growth is 66.9%.

With `COc1ccc(C(=O)c2cc3c(N)c(C(=O)Nc4cccc(OC)c4)sc3nc2C)cc1`, the growth was 27.9%.

Consider `NS(=O)(=O)c1cccc(NC(=O)C(=O)C2C(=O)Nc3ccccc32)c1` (stereo unspecified), for which the growth is 113%.

In a further test the test system is EKVX NSCLC. Described as above. The settings on record: 10 µM unless noted.
Take `COc1cccc2cc(-c3cc4ccccc4[nH]3)/c(=N/C(=S)Nc3ccc(C)cc3)oc12`: the growth was 60.9%.

`CN1C(=O)N(C)C2NC(N/N=C/c3ccccc3)=NC21` (stereo unspecified): the growth is 98.7%.

Regarding `COc1cc(-c2cc(=O)oc3cc(O)ccc23)cc(OC)c1OC`, the growth was 89.8%.

Turning to `COc1ccccc1/C=N/NC1=NC2C(N1)N(C)C(=O)N2C` (stereo unspecified), the growth is 99.8%.

With `CCN(CC)CCSCCCNc1c(C)cnc2cc(Cl)ccc12`, the growth was 87.4%.

Turning to `COc1cc(Nc2cc(O)c3c(=O)cc(-c4ccccc4)oc3c2)cc(OC)c1`, the growth is 38.2%.

As for `NC(=O)c1ncn(C2OC(CO)C(O)C2O)n1` (stereo unspecified), the growth is 90.2%.

On to `C(=N\Nc1ncc(-c2cc3cc4c(cc3o2)OCO4)s1)/c1c[nH]c2ccccc12`, for which the growth was 5.32% (active).

With `c1ccc(C2CC(c3cccc(Nc4ccncc4)c3)=NN2c2ccccc2)cc1` (stereo unspecified), the growth is 91.4%.

As for `CC1=NNC(=O)C1CCC(=O)N/N=C(\C)c1ccc2ccccc2c1` (stereo unspecified), the growth was 154%.

Take `O=C(N/N=C/c1ccncc1)c1ccccc1Nc1cccc(C(F)(F)F)c1`: the growth is 91.7%.

In the case of `COc1ccc(Nn2c(SCC(=O)Nc3nc(-c4ccc(Cl)cc4)cs3)nc(C)c2C)cc1`, the growth is 41.9%.

Turning to `COc1c(Cl)cc(Cl)c2ccc(C=C3C(=O)N(C)C(=O)N(C)C3=O)nc12`, the growth is 101%.

Turning to `Cc1cccc(C)c1-c1cc(Cc2ccc(Cl)cc2)c(=O)[nH]n1`, the growth was 92.8%.

`CCN1C(=O)N(CC)C2C1NN=c1s/c(=C3\C(=O)Nc4ccccc43)c(=O)n12` (stereo unspecified): the growth is 65.3%.

As for `CC(=O)Nc1ccc(C(=O)Nc2cc(-c3ccccc3)ccc2N)cc1`, the growth is 71.4%.

For `CN1CCN(c2cc(F)c(NC3=C(Cl)C(=O)c4ncccc4C3=O)c(F)c2)CC1`, the growth is -82.7% (active).

As for `Clc1nc(Cl)c2ncn(CC3(Cn4cnc5c(Cl)nc(Cl)nc54)COC3)c2n1`, the growth is -71.6% (active).

With `CC(C)(C)CC(C)(C)Nc1c(-c2ccc(C(F)(F)F)cc2)nc2cnccn12`, the growth was 79.4%.

With `CCC(C)N(CCNc1cc(OC)cc2cccnc12)CCC(C)C` (stereo unspecified), the growth is 92.2%.

For `Cn1c(COC(=O)NCCc2ccccn2)nc2c(N3CCOCC3)nc(Cl)nc21`, the growth was 14.9%.

Consider `BrC(Br)(Br)c1cnc2ccccc2n1`, for which the growth is 70.4%.

For the compound `Clc1ccc(N2N=C(c3cccc(Nc4ccncc4)c3)CC2c2ccc3c(c2)OCO3)cc1` (stereo unspecified), the growth was 74.8%.

For the compound `COc1cc(CNC(=O)CCCCC[P+](c2ccccc2)(c2ccccc2)c2ccccc2)c(OC)c2c1OCO2`, the growth was 71.8%.

With `CC[C@@]12C=CCN3CC[C@]4(c5cc(NC(=O)COc6cc(OCC(=O)Nc7cc8c(cc7OC)N(C)[C@H]7[C@@](O)(C(=O)OC)[C@H](OC(C)=O)[C@]9(CC)C=CCN%10CC[C@]87[C@@H]%109)cc7oc(-c8ccccc8)cc(=O)c67)c(OC)cc5N(C)[C@@H]4[C@](O)(C(=O)OC)[C@H]1OC(C)=O)[C@H]32`, the growth is 56.8%.

Take `O=C1Nc2c(ccc(Cl)c2Cl)/C1=C/c1ccc(O)cc1`: the growth was 62.1%.

With `COc1ccc(/C=C(/c2ccccc2)[N+](=O)[O-])cc1`, the growth is -29.6% (active).

In the case of `COc1ccccc1/C=C1\Oc2cc(OCCCN3CCCC3)ccc2C1=O`, the growth is 90.6%.

As to `COc1ccc(/C=C\c2nc3ccccc3s2)cc1OP(=O)(O)O`, the growth was 76.8%.

For `COc1ccc(-c2c[nH]c(C(=O)O)c2-c2cc(OC)c3c(c2OC)OCO3)cc1`, the growth was 105%.

In the case of `COc1ccc(C(=O)c2cc3c(N)c(C(=O)Nc4cccc(Cl)c4C)sc3nc2C)cc1`, the growth is 39.6%.

With `O=C(/C=C\c1ccc(OCCCCCC[P+](c2ccccc2)(c2ccccc2)c2ccccc2)cc1)c1ccc2c(c1)OCCO2`, the growth was 23.9%.

As to `Cc1cccc(Oc2ccc(Nc3ncnc4ccc(NC(=O)CNCCO)cc34)cc2Cl)c1`, the growth was 34.9%.

On to `O=C(CSc1nc2sc3c(c2c(=O)n1Cc1ccccc1)CCCC3)N1CCN(c2ccccc2)CC1`, for which the growth was 99.6%.

In the case of `Cc1cccc(Oc2ccc(Nc3ncnc4ccc(NC(=O)CN(C)C)cc34)cc2Cl)c1`, the growth was 31.6%.

Consider `O=C1/C(=C/c2ccc(O)cc2)COc2ccc(-c3ccccc3)cc21`, for which the growth is 105%.

Consider `COc1ccc(C(=O)c2cc3c(N)c(C(=O)Nc4cccc(OC)c4)sc3nc2C)cc1`, for which the growth is 35.3%.

Take `NS(=O)(=O)c1cccc(NC(=O)C(=O)C2C(=O)Nc3ccccc32)c1` (stereo unspecified): the growth is 76%.
